Compounds with a hit are over-represented: about 19% of the library has one in this group of screens.
TGFb SMAD3 inh: TGF-b pathway inhibition. HepG2 CAGA-GFP TGF-b/SMAD3 reporter, GFP fluorescence, 18 h; TGF-beta stimulated, 500 pg/mL final. Potency, µM (series often up to 46.1 µM), usual class: inhibitors. 410,000 compounds, 1.2% hits. AID 588855; note: nearly all actives have a fitted effect of over 65% in size
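Smad-responsive CAGA-GFP expression was quantified in HEPG2 cells exposed to compounds and 500 pg/mL final TGF-beta for 18 h at 37 degrees C; unstimulated wells defined full inhibition.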
IL-1B inflam inh: inhibitors of inflammasome signaling (IL-1 beta secretion) | 360,000 compounds, 4.7% hits | activity change, % at 57.5 µM | AID 743279 | THP-1 LPS/ATP IL-1B secretion, AlphaLISA, 16 h; hits give low values; in the data active = activity change below about -50%; inconclusive = mostly about -30% to -49%
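THP-1 cells pretreated 1 hr with compounds (up to 57.5 uM final), then stimulated with LPS (250 ng/mL final) plus ATP (1.25 mM final); secreted IL-1B measured by AlphaLISA after 16 hr, decreased signal indicating inhibition.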
DT40 TDP1 no CPT: qHTS for Inhibitors of human tyrosyl-DNA phosphodiesterase 1 (TDP1): qHTS in cells in absence of CPT; DT40 Tdp1-/- hTDP1 cells, no CPT, ATP luminescence, 48 h; Potency, µM (series often up to 46.2 µM), actives largely listed as inhibitors; 420,000 compounds, 15% hits; AID 686978, 2013; note: nearly all actives have a fitted effect of over 55% in size
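Chicken DT40 Tdp1-/- cells complemented with human TDP1, screened without camptothecin (DMSO vehicle only), 400 cells/well. Compounds pin-transferred, cells incubated at 37 °C for at least 48 hr. Growth read as ATP-dependent luminescence (CellTiter-Glo, 30 min at RT).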
HepG2 viability: counter-screen for TGF-b inhibitors: cytotoxicity in HepG2 cells; HepG2 CAGA-GFP viability, ATP luminescence, 18 h; Potency, µM (titrated, usually from 46.1 µM), most hits filed as cytotoxic; 410,000 compounds, 0.76% hits
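HepG2 CAGA-GFP cells (1000/well, DMEM with 1% FBS) received compound, then TGF-beta at 500 pg/mL final, and were incubated 18 hours at 37 degrees C. Viability was read by CellTiter-Glo luminescence. Media-only wells were set as complete cell-killing and DMSO as no toxicity.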
DT40 TDP1 CPT: DT40-hTDP1 cell growth loss with CPT; chicken DT40 Tdp1-/-;hTDP1 cells + 20 nM CPT, ATP luminescence, 48 h; Potency, µM (top dose mostly 46.2 µM), most hits filed as inhibitors; 420,000 compounds, 12% hits; AID 686979; note: nearly all actives have a fitted effect of over 55% in size
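Chicken DT40 Tdp1-/- cells complemented with human TDP1, 400 cells/well, exposed to compounds plus 20 nM camptothecin for at least 48 h at 37 C; viability read as ATP content by CellTiter-Glo luminescence.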
TDP1 block: blocks human tyrosyl-DNA phosphodiesterase 1 | Q9NUW8 | recombinant TDP1, AlphaScreen DNA substrate cleavage | Potency, µM (doses to about 130 µM), actives largely listed as inhibitors | 350,000 compounds, 0.28% hits; note: nearly all actives have a fitted effect of over 40% in size
Target sequence (Q9NUW8 whole entry, looked up): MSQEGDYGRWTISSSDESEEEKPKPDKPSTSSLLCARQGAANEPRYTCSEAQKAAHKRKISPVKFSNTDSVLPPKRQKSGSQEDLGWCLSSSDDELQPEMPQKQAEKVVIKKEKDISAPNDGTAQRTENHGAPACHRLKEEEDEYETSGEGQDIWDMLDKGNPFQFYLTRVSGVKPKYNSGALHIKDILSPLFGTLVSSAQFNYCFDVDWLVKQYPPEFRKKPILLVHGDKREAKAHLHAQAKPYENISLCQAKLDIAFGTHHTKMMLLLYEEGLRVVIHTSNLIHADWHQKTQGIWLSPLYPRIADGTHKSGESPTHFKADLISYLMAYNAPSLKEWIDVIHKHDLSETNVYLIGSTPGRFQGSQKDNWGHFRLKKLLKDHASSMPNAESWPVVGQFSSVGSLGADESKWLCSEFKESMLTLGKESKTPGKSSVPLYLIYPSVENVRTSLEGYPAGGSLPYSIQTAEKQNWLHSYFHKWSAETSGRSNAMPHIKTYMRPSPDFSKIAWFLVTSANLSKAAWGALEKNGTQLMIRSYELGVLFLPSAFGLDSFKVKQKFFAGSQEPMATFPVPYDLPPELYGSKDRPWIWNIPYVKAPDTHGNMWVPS
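AlphaScreen read-out: signal falls as enzyme removes the 3' tyrosine-FITC from a 5'-biotinylated DNA oligo (15 nM, 5 min, RT). Enzyme was E. coli-made recombinant Tdp1 at 1 nM, exposed to compound for 15 min beforehand; beads 10 ug/ml, 10 min.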
Hits are given with their value; - = inactive; ? = inconclusive; . = no result shown; ! = not active in a repeat; [ ] = dose if it differs, or a comment. Unless noted, calls come from the whole dose curve; as a rule, active = well fitted curve in the direction sought with a large enough effect; inconclusive = small, poorly fitted or top-dose-only effect, or another doubt; inactive = no such curve, though single readings can be large; an effect the other way counts as inactive or inconclusive.

SMILES	TGFb SMAD3 inh	IL-1B inflam inh	DT40 TDP1 no CPT	HepG2 viability	DT40 TDP1 CPT	TDP1 block
Cc1nn(CCCC(=O)NCc2ccccc2)c(=O)c2c1sc1ccccc12	.	.	-	-	?	-
Cc1nn(-c2ccccc2)c(C)c1NC(=O)COc1ccc([N+](=O)[O-])cc1	-	-	15µM	-	?	.
O=C(C[C@@H]1C/C=C\C[C@@H](NC(=O)OCC2c3ccccc3-c3ccccc32)C(=O)OCCNC1=O)N[C@@H](CO)Cc1ccccc1	-	-	8.2µM	-	9.2µM	-
CCOC(=O)c1cccc(NC(=O)c2cc(CN3CCOCC3)on2)c1	-	.	-	-	-	-
Cc1ccc(C)c(NC(=O)Cn2c(SCC(=O)NCc3ccccc3)nc3ccccc32)c1	-	.	-	-	?	-
CC1(C)CC(=O)C(C(=O)/C=C/NCCc2ccccc2)C(=O)C1	-	-	?	-	-	-
COc1ccc(C2/C=C\CN(C(=O)c3ccccc3)C(Cc3ccccc3)C(=O)N2Cc2ccc(F)cc2)cc1 (centres undefined)	?	.	.	-	.	-
CCc1ccc(Nc2nc(N)nc(CSc3nc4ccccc4s3)n2)cc1	?	-	?	7.9µM!	?	-
CCCNC(=O)C1(C)CCN(Cc2cc(-c3ccccc3)on2)C1 (centres undefined)	-	-	15µM	-	?	.
CCOC(=O)C1CCCN(C(=O)c2nn(-c3ccc(OC)cc3)c(=O)c3c2c2ccccc2n3C)C1 (centres undefined)	-	.	?	-	-	-
Cc1ccc(NC(=O)CN2C(=O)N/C(=C/c3cccn3-c3ccc(C(=O)O)cc3)C2=O)cc1	-	-	-	-	-	0.89µM
CCOc1ccccc1C(=O)NC(C(=O)OCn1nnc2ccccc2c1=O)C(C)C (centres undefined)	-	-	26µM	-	?	.
COc1cccc(-c2c(-c3cc(OC)cc(OC)c3)n(C)c3ccc(-c4ccc5[nH]ccc5c4)cc23)c1	-	-	?	-	?	-
O=C(N/N=C/c1c(Cl)cccc1Cl)c1ccc(-n2cnnn2)cc1	-	-	-	-	-	56µM
COc1ccc(OC)c(C2Nc3c(C)cc(C)cc3-c3cc(C)nn32)c1 (centres undefined)	?	.	20.6µM	-	16.4µM	-
Cc1c(C(=O)OCC(=O)NC(=O)NC2CCCCC2)cccc1[N+](=O)[O-]	-	-67	?	-	?	-
CCCCNC(=S)N/N=C/c1ccc(C)s1	-	-	?	-	?	-
Cc1ccc2c(c1)c1c3n2CCN(C(=O)C2CC2)C3CCC1 (centres undefined)	-	-	?	-	?	-
Cc1ccc(C2(C)NC(=O)N(CC(=O)N(C)CC(=O)Nc3cccc4ccccc34)C2=O)cc1 (centres undefined)	-	-	-	-	-	.
COc1ccc(/C(C)=N/NC(=S)NCCc2ccccc2)cc1	?	-	?	-	?	-
COc1ccc(S(=O)(=O)N(CC(=O)Nc2cc(C)cc(C)c2)c2ccc(Cl)cc2)cc1	-	.	23µM	-	?	.
CCOC(=O)c1cnc(Nc2nc3ccccc3o2)nc1CN1CCN(C)CC1	?	-	13µM	-	18µM	-
COc1ccc(C(=O)NNC(=O)Cc2nc3nc(C)cc(C)n3n2)cc1	-	-	-	-	-	-
Cc1cccc(NC(=O)CSc2nnc(-c3cc(C)n(-c4ccccc4)c3C)o2)c1C	-	-80	?	-	-	-
CN(C)Cc1c(O)ccc2occ(C(=O)c3ccc(F)cc3)c12	-	-53.8	-	-	?	.
SMILES	TGFb SMAD3 inh	IL-1B inflam inh	DT40 TDP1 no CPT	HepG2 viability	DT40 TDP1 CPT	TDP1 block
C/C(=N\Nc1cc(N2CCOCC2)ncn1)c1ccc(O)cc1	-	-95	?	-	8.2µM	.
Cc1nnc(NCc2cccc(Cl)c2)c2ccccc12	-	-	?	-	?	-
Cc1ccc(NC(=O)CN(C)S(=O)(=O)c2cccc3cccnc23)cc1C	-	-	15µM	-	?	.
COc1ccc(N2CCN(C(=O)CS(=O)(=O)c3cccc4nsnc34)CC2)cc1	-	.	-	-	-	-
Cc1ccc(/C=N/N2CCN(Cc3ccccc3)CC2)cc1	-	-	?	-	-	-
Cc1ccccc1N(C(=O)c1cccs1)c1nc2ccccc2s1	-	-	18.4µM	-	23.1µM	-
Cc1ccc(-c2nc3ccc(Br)cn3c2Cc2ccsc2)cc1	-	-	23µM	-	15µM	.
Cc1cccc(C)c1Nc1c(-c2ccsc2)nc2ccccn12	?	.	5.8µM	-	7.3µM	-
Cc1ccc(CN2CCN(/N=C/c3ccc(Cl)c([N+](=O)[O-])c3)CC2)cc1	-	-74	?	-	?	-
COc1ccc(-c2nc(CS(=O)CC(=O)NCc3ccc(F)cc3)c(C)o2)cc1 (centres undefined)	-	-	-	-	?	-
CC(C)Oc1ccc(C(=O)Nc2nnc(C3=COCCO3)o2)cc1	-	-	?	-	18µM	-[0.505 µM]
CCn1c(C)nc2cc(C(=O)NNC(=S)Nc3ccccc3)ccc21	-	-	-	-	-	-
COc1ccc(C(=O)NC(C)C2CC3CCC2C3)c(OC)c1 (centres undefined)	-	-	20.6µM	-	23.1µM	-
Cc1cc(C(C)(C)C)oc1C(=O)N(CC(=O)NC1CCCC1)Cc1ccccc1Cl	?	?	13µM	-	13µM	-
Cn1nc(C(F)(F)F)c(-c2cccc(C(F)(F)F)c2)c1NC(=O)Nc1ccc(F)cc1	-	-	15µM	-	16µM	-
Cc1cc(C(=O)NCc2ccccc2Cl)c2c(C)nn(-c3cccc(F)c3)c2n1	-	.	20.6µM	-	?	-
COc1ccc(CNC(=O)C2CCN(C(=O)c3csc(Nc4ccc(C)cc4)n3)CC2)cc1	-	-53	?	-	?	.
CC(O)(c1ccccc1)C(C(c1ccccc1)N1CCOCC1)N1CCOCC1 (centres undefined)	-	-	-	-	-	.
CSc1ncccc1C(=O)OCC(=O)c1cc(C)n(C)c1C	-	-	-	-	-	-
CC(C)[C@H](NC(=O)[C@@H]1CSSC[C@H](NC(=O)[C@H](CC(=O)O)NC(=O)[C@H](C)NC(=O)[C@@H](NC(=O)CNC(=O)[C@H](C)N)[C@@H](C)O)C(=O)N[C@@H](Cc2ccccc2)C(=O)N[C@@H](Cc2c[nH]c3ccccc23)C(=O)N[C@@H](CCCCN)C(=O)N[C@@H](Cc2ccc(O)cc2)C(=O)N1)C(=O)O	.	.	.	.	.	-
Cc1c(Cl)cccc1Nc1nn2c(=O)c3ccc(C(=O)NCCC4=CCCCC4)cc3nc2s1	-	.	4.6µM	-	?	-
O=C(CN1CCN(c2ncccn2)CC1)Nc1ccccc1-n1cccc1	-	-	12.6µM	-	?	-
CC1CCN(c2ccc(C(=O)Nc3ccc4c(c3)OCO4)cc2[N+](=O)[O-])CC1	-	-141	9.2µM	-	10µM	-
CCCC1NC(=O)c2cccnc2-n2c1nc1ccc(Cl)cc1c2=O (centres undefined)	-	-	-	-	-	.

High-throughput results from PubChem BioAssay.
